The nature of experiment [1]: qHTS assay to identify aromatase inhibitors - cell viability counter screen (AID 743084;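 note: cells stimulated with testosterone during compound exposure; nearly all actives have a fitted effect of over 55% in size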). (qHTS replaces the single test concentration by a dilution series.)
The target in experiment [2] is Aryl hydrocarbon receptor (Homo sapiens) (UniProt P35869). Description: qHTS assay to identify small molecule that activate the aryl hydrocarbon receptor (AhR) signaling pathway (AID 743085).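 Note: HG2L7.5c1 human HepG2 liver cells with stably integrated DRE-driven firefly reporter; series mostly up to about 70 µM; nearly all actives have a fitted effect of over 15% in size.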 The method in brief:
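Cell line HG2L7.5c1 (human hepatoma, 20× DRE-luc). Plated, 5 h 37C, compound/DMSO added, 24 h 37C. CellTiter-Fluor 30 min 37C → fluorescence; then ONE-Glo 30 min RT → luminescence.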

Experiment [3] in a line: qHTS assay to identify small molecule that activate the aryl hydrocarbon receptor (AhR) signaling pathway - cell viability counter screen (AID 743086).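 Note: HepG2 liver cells carrying the AhR DRE luciferase reporter; series mostly up to about 70 µM; nearly all actives have a fitted effect of over 45% in size.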 The method in brief: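 HepG2-AhR-luc (HG2L7.5c1) cells, 4000/well, treated 24 h at 37 C with compound; viability measured as CellTiter-Fluor fluorescence after 30 min in the same wells as the luciferase read.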
Experiment [4] concerns the target Peroxisome proliferator-activated receptor gamma (Homo sapiens) (UniProt P37231). Description: qHTS assay to identify small molecule agonists of the peroxisome proliferator-activated receptor gamma (PPARg) signaling pathway (AID 743094; active = well fitted activation curve with a large enough effect in the signal ratio in the repeat runs, not every such curve was filed as active; the % refers to the signal ratio). The method in brief:
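Cell-based bla reporter, HEK293H background, PPARg-driven UAS. Pre-incubation 5 h, 37C, 5% CO2. Compound 17 h, 37C. Substrate 1 h RT; fluorescence.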

Experiment [5] has the same target. Description: qHTS assay to identify small molecule antagonists of the peroxisome proliferator-activated receptor gamma (PPARg) signaling pathway (AID 743191; calls by dose curve; note: series mostly up to about 63 µM; nearly all actives have a fitted effect of over 30% in size). The method in brief: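 GeneBLAzer PPARg UAS-bla HEK293H cells, 5 h post-plating, exposed to compounds 17 h at 37C. LiveBLAzer B/G FRET substrate added for 1 h at room temperature; beta-lactamase reporter read by fluorescence intensity.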

A short description of experiment [6]: qHTS assay to identify small molecule antagonists of the peroxisome proliferator-activated receptor gamma (PPARg) signaling pathway - cell viability counter screen (AID 743194). Note: nearly all actives have a fitted effect of over 55% in size. The method in brief:
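Cytotoxicity counter screen in PPARg-bla HEK293H cells, same wells as reporter assay. Compounds plus 50 nM rosiglitazone (final) for 17 h at 37 C, then viability read by CellTiter-Glo luminescence.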

Experiment [7] in a line: qHTS assay for small molecule agonists of the antioxidant response element (ARE) signaling pathway (AID 743202; active = well fitted activation curve with a large enough effect in the signal ratio in the repeat runs, not every such curve was filed as active; the % refers to the signal ratio; note: potency is the fitted concentration of half-maximal effect). The method in brief: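 HepG2 ARE-bla cells; 16 h treatment at 37 C; FRET-based beta-lactamase fluorescence read after 2 h substrate incubation at room temperature.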
Experiment [8] can be described thus: qHTS assay for small molecule agonists of the antioxidant response element (ARE) signaling pathway - cell viability counter screen (AID 743203; calls by dose curve; note: nearly all actives have a fitted effect of over 55% in size). The method in brief:
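Measured in the same wells as the beta-lactamase ARE reporter, this read-out is CellTiter-Glo luminescence from HepG2 ARE-bla cells given compounds for 16 hrs.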

Experiment [9] can be described thus: qHTS assay for small molecule activators of the heat shock response signaling pathway - cell viability counter screen (AID 743209). Note: nearly all actives have a fitted effect of over 50% in size. The method in brief:
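Same-well multiplex: after 2.5 h room-temperature incubation with LiveBLAzer B/G substrate and fluorescence reading, CellTiter-Glo reagent was added to HSE-bla HeLa cells that had received compound for 5 h at 37 C; luminescence read after 30 min.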

Experiment [10] is described as follows: qHTS assay for small molecule activators of the heat shock response signaling pathway (AID 743210; active = well fitted activation curve with a large enough effect in the signal ratio in the repeat runs, with a control signal flat, not every such curve was filed as active; the % refers to the signal ratio;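 note: HeLa cells with beta-lactamase reporter driven by heat shock elements; series mostly up to about 63 µM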). The method in brief:
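Following overnight attachment, HSE-bla HeLa cells received test compounds for 5 h at 37 C; beta-lactamase activity was then detected via FRET substrate fluorescence.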

Experiment [11] can be described thus: qHTS assay to identify small molecule agonists of the peroxisome proliferator-activated receptor delta (PPARd) signaling pathway - cell viability counter screen (AID 743211). Note: nearly all actives have a fitted effect of over 55% in size. The method in brief:
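HEK293H PPARd-bla, 3000 cells/well; 5 h preincubation 37C/5% CO2; cpd in DMSO, 17 h 37C; B/G FRET substrate 2 h RT; CellTiter-Glo 30 min RT, luminescence.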

Experiment [12] can be described thus: qHTS assay to identify small molecule antagonists of the peroxisome proliferator-activated receptor delta (PPARd) signaling pathway - cell viability counter screen (AID 743213). Note: nearly all actives have a fitted effect of over 50% in size. The method in brief: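 PPARd-bla HEK293H cells (3000/well) got compound plus 300 nM L165041 agonist for 17 h at 37 C. Viability in the same wells came from CellTiter-Glo luminescence after 30 min at room temperature.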

A short description of experiment [13]: qHTS assay to identify small molecule agonists of the farnesoid-X-receptor (FXR) signaling pathway - cell viability counter screen (AID 743218). Note: nearly all actives have a fitted effect of over 45% in size. The method in brief: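 Readout: CellTiter-Glo luminescence, 30 min RT, multiplexed after the FXR-bla FRET reading. HEK 293T FXR-UAS-bla cells received compound 5 h post-plating and were incubated 16 h at 37 C.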
Experiment [14] can be described thus: qHTS assay to identify small molecule antagonists of the farnesoid-X-receptor (FXR) signaling pathway - cell viability counter screen (AID 743221; active = well fitted cell-killing curve with a large enough effect in the repeat runs, not every such curve was filed as active; note: nearly all actives have a fitted effect of over 50% in size). The method in brief:
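Luminescence from CellTiter-Glo measures cytotoxicity in GeneBLAzer FXR-UAS-bla HEK 293T cells. Cells were exposed to compounds with 50 uM chenodeoxycholic acid (final) for 16 h at 37 C, in wells also used for the reporter readout.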

Experiment [15] concerns the target Vitamin D3 receptor (Homo sapiens) (UniProt P11473). Description: qHTS assay to identify small molecule agonists of the vitamin D receptor (VDR) signaling pathway (AID 743222; calls by dose curve). The method in brief: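 Following 4 h attachment at 37C, VDR-bla cells (2,000 per well) received DMSO-dissolved compounds or controls. After 16 h incubation, LiveBLAzer B/G FRET substrate was added and fluorescence read 2 h later at room temperature.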

For experiment [16] the target is unchanged. Description: qHTS assay to identify small molecule antagonists of the vitamin D receptor (VDR) signaling pathway (AID 743223; active = well fitted inhibition curve with a large enough effect in the signal ratio in the repeat runs, not every such curve was filed as active; the % refers to the signal ratio). The method in brief:
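Antagonist mode uses 1alpha,25-dihydroxyvitamin D3 at 3 nM final as stimulus. VDR-bla cells receive compounds in DMSO, incubate 16 h at 37C, then a beta-lactamase FRET substrate for 2 h at room temperature before fluorescence measurement.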

In experiment [17] the target is Peroxisome proliferator-activated receptor delta (Homo sapiens) (UniProt Q03181). Kind of experiment: qHTS assay to identify small molecule agonists of the peroxisome proliferator-activated receptor delta (PPARd) signaling pathway (AID 743212; calls by dose curve). The method in brief: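 Tox21 library screened in GeneBLAzer PPARd UAS-bla HEK293H cells. After compound treatment at 37 C, a FRET-based beta-lactamase substrate was applied for 2 h and fluorescence recorded.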

Experiment [18] has the same target. Kind of experiment: qHTS assay to identify small molecule antagonists of the peroxisome proliferator-activated receptor delta (PPARd) signaling pathway (AID 743215; active = well fitted inhibition curve with a large enough effect in the signal ratio in the repeat runs, not every such curve was filed as active; the % refers to the signal ratio;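 note: cells stimulated with agonist L165041 at 300 nM final during compound exposure; series mostly up to about 62 µM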). The method in brief: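 Fluorescence from cleaved LiveBLAzer B/G FRET substrate (2 h, room temperature) reports PPARd-driven beta-lactamase in HEK293H UAS-bla cells. Cells had been treated 17 h at 37 C with compound plus 300 nM final L165041.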

Experiment [19] concerns the target Bile acid receptor (Homo sapiens) (UniProt Q96RI1). Kind of experiment: qHTS assay to identify small molecule antagonists of the farnesoid-X-receptor (FXR) signaling pathway (AID 743217; active = well fitted inhibition curve with a large enough effect in the signal ratio in the repeat runs, not every such curve was filed as active; the % refers to the signal ratio). The method in brief:
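FRET fluorescence after 2 h room-temperature LiveBLAzer loading gives the readout. Prior step: FXR-bla HEK 293T cells, seeded and incubated 5 h, received test compounds plus 50 uM final CDCA for 16 h at 37 °C.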

Experiment [20] has the same target. Description: qHTS assay to identify small molecule agonists of the farnesoid-X-receptor (FXR) signaling pathway (AID 743220; active = well fitted activation curve with a large enough effect in the signal ratio in the repeat runs, not every such curve was filed as active; the % refers to the signal ratio). The method in brief:
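FXR-UAS-bla HEK 293T cells carrying a UAS-driven beta-lactamase reporter were plated for 5 h at 37C/5% CO2, then exposed to DMSO-dissolved Tox21 10K compounds for 16 h at 37C. A LiveBLAzer B/G FRET substrate was loaded for 2 h at room temperature before fluorescence reading.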

Each structure is given as a SMILES string. Several values for one entry are separate records, joined by “and”; a condition that tells them apart may be missing. Identical values can stand only once. Results filed as inconclusive are left out. A structure can be active in one record and inactive in another. Activity calls are given as the source filed them. Unless noted, calls come from the whole dose curve; as a rule, active = well fitted curve in the direction sought with a large enough effect in the repeat runs; inconclusive = weak or mixed curves; inactive = no such curve, though single readings can be large; an effect the other way counts as inactive or inconclusive.
% is set by controls: 0 for no effect and ±100 for the full control effect.

Chain of Bile acid receptor (Homo sapiens) (Q96RI1 whole entry, looked up): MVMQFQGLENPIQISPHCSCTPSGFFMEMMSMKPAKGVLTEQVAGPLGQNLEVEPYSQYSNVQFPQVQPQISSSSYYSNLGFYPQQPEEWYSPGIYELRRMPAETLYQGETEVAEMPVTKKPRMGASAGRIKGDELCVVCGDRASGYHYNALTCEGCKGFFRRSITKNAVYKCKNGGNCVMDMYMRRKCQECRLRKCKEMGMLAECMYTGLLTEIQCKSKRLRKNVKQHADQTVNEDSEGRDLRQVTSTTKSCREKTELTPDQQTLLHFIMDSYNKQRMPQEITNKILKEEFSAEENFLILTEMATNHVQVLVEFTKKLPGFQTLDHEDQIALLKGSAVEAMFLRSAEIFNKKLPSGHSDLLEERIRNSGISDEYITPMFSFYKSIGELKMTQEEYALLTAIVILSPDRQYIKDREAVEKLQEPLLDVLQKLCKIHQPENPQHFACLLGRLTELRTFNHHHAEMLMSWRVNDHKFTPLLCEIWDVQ
Chain of Peroxisome proliferator-activated receptor gamma (Homo sapiens) (P37231 whole entry, looked up): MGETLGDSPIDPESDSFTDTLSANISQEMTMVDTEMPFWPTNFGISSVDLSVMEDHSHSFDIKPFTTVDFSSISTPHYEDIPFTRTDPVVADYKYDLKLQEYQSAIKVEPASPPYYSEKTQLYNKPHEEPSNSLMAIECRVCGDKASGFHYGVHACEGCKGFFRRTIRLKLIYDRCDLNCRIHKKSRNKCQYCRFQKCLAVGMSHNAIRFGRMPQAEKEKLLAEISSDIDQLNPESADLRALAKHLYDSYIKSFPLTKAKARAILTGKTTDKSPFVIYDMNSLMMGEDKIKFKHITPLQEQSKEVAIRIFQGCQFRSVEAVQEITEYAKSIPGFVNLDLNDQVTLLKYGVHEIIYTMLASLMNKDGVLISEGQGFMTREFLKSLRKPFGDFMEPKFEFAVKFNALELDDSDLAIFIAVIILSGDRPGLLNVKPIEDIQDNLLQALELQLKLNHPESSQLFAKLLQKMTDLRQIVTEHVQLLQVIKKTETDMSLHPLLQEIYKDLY
Chain of Aryl hydrocarbon receptor (Homo sapiens) (P35869 whole entry, looked up): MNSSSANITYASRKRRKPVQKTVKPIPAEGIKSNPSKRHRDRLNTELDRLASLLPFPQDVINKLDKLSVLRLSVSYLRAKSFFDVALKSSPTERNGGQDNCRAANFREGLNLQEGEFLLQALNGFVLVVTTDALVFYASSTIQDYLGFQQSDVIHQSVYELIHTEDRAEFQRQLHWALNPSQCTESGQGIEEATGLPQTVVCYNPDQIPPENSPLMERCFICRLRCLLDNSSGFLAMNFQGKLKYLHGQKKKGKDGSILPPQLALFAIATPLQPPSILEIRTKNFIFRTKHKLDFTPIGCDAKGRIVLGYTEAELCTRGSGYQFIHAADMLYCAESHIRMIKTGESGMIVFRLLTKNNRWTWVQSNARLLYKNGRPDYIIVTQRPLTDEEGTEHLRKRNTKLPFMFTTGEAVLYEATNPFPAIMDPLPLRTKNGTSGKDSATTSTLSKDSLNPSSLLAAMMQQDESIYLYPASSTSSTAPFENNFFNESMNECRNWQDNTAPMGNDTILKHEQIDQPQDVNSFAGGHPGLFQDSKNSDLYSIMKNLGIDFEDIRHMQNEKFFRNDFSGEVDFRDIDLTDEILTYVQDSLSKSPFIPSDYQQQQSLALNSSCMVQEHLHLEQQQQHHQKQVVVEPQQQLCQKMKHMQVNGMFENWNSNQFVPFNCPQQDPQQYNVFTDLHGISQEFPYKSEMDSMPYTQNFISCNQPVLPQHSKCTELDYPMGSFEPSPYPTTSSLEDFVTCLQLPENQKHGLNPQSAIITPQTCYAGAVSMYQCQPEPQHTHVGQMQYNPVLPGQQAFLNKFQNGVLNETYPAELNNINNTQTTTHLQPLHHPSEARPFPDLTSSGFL
Chain of Peroxisome proliferator-activated receptor delta (Homo sapiens) (Q03181 whole entry, looked up): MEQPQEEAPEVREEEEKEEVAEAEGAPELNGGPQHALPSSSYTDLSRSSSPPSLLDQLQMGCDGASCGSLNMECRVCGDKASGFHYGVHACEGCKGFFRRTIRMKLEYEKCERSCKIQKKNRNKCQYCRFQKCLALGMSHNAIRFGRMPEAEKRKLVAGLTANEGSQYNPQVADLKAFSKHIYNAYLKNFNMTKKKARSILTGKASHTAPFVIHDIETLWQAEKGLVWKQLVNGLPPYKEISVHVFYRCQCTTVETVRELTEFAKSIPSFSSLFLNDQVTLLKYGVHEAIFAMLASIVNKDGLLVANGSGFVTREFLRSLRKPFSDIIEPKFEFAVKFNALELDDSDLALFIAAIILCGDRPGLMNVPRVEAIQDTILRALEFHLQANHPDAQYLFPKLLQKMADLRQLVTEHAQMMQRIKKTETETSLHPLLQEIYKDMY
Chain of Vitamin D3 receptor (Homo sapiens) (P11473 whole entry, looked up): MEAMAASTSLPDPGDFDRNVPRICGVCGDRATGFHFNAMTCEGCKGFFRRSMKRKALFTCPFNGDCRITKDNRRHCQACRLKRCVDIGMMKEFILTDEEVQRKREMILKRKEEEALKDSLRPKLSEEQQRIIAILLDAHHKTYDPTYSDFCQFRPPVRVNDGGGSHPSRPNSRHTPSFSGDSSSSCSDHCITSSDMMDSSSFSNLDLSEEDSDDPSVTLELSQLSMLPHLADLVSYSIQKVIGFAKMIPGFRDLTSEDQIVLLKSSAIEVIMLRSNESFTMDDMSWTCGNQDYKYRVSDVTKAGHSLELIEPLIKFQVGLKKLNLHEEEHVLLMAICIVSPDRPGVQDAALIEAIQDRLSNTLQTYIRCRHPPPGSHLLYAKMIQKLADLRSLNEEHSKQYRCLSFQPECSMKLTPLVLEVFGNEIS

`CCCCCCO`: the Potency entry in experiment [1], in experiment [2], in [3], in experiment [7] and in [8] was “inactive” throughout. The molecule was called inactive in [4], in [5], in experiment [6], in experiment [9], in [10] and in [11]. In addition, the call in experiment [12], in [13], in [14], in experiment [15] and in [16] was inactive.

For `Cc1ccc([N+](=O)[O-])cc1S(=O)(=O)O`, the Potency entry in experiment [1], in experiment [2], in [3], in experiment [7], in experiment [8] and in [17] was “inactive” throughout. In addition, the molecule was classed as inactive in [4], in experiment [5], in [6], in [9], in [10] and in experiment [12]. The outcome in experiment [18], in [14], in experiment [15] and in experiment [16] was inactive.

`CCCCCCCC=O`: the Potency entry in experiment [1], in [2], in experiment [3], in experiment [7] and in [8] was “inactive” throughout. For the same molecule, the molecule was called inactive in experiment [4], in experiment [6], in experiment [9], in [10], in [11] and in experiment [12]. The molecule was classed as inactive in experiment [13], in experiment [14], in [15] and in experiment [16].

Consider `CCc1ccccc1CC`, for which the Potency entry in [1], in experiment [2], in [3], in experiment [7] and in [8] was “inactive” throughout. In addition, the call in experiment [4], in experiment [6], in experiment [9], in [10], in [11] and in [14] was inactive. Moreover, the viability change, negative = cytotoxic in experiment [12] is -6.24% [at 13.7 µM] (inactive); in experiment [13] it was 18.7% [at 13.2 µM] (inactive).

Regarding `C[Si]1(C)O[Si](C)(C)O[Si](C)(C)O[Si](C)(C)O1`, the Potency result in experiment [1], in experiment [2], in experiment [3], in experiment [7], in experiment [8] and in experiment [17] was “inactive” in each case. Further, the outcome in experiment [4], in experiment [6], in [9], in experiment [10], in experiment [12] and in experiment [18] was inactive. Also, the result in [19], in experiment [20], in experiment [14], in experiment [15] and in experiment [16] was inactive.

Turning to `CC(C)CC(C)O` (stereo not drawn), the Potency result in [1], in experiment [2], in [3], in experiment [8] and in experiment [17] was “inactive” throughout. In addition, the outcome in experiment [4], in experiment [6], in experiment [9], in experiment [10], in experiment [11] and in [12] was inactive. Besides, the call in [19], in experiment [13], in experiment [20], in [14], in [15] and in experiment [16] was inactive. In addition, the Potency entry in [7] is “inactive and 30.6 µM (active)”.

On to `Cc1ccc2ncccc2c1`, for which the Potency entry in experiment [1], in experiment [2], in experiment [3], in experiment [7], in experiment [8] and in experiment [17] was “inactive” each time. For the same molecule, the call in [4], in experiment [6], in [9], in [10], in [12] and in experiment [18] was inactive. The outcome in experiment [13] and in experiment [14] was inactive.

In the case of `CC(O)CC(C)(C)O` (stereo not drawn), the Potency result in [1], in experiment [2], in experiment [3], in experiment [7] and in experiment [8] was “inactive” in each case. Moreover, the molecule was classed as inactive in [4], in experiment [6], in [9], in experiment [10], in [11] and in experiment [12]. In addition, the call in [13], in experiment [14], in experiment [15] and in experiment [16] was inactive.

Consider `O=C(O)CCCCCCCCC(=O)O`, for which the Potency entry in [1], in experiment [2], in experiment [3], in experiment [7], in [8] and in experiment [17] was “inactive” in each case. The outcome in [4], in experiment [6], in experiment [9], in [10], in [11] and in experiment [12] was inactive. Also, the molecule was classed as inactive in experiment [18], in experiment [19], in experiment [13], in [20], in experiment [14] and in experiment [15]. Further, the outcome in experiment [16] was inactive.

The values are drawn from PubChem BioAssay (Tox21).
